# Source: PubChem (National Center for Advancing Translational Sciences (NCATS))
# An excerpt weighted towards active compounds, which were near 21% of everything screened.
# Shiga inhibitor – Shiga toxin inhibition. Vero cells, Shiga toxin protein synthesis inhibition reporter. inhibition, % at 38.7 µM. hit rate 9.2% among 290,000; in the data active = inhibition mostly above about 28%, no sharp cut-off; inactive = mostly below about 43%; note: 0% is about no effect
# Pf growth 48h – inhibits P. falciparum growth in the first generation, 48 h. P. falciparum luciferase growth in erythrocytes, 48 h. Potency, µM (doses to about 28.7 µM), without a hit: top-dose activity change, negative = inhibition, actives largely listed as inhibitors. hit rate 5.9% among 310,000; note: potency is the fitted concentration of half-maximal effect; % is set by controls: 0 for no effect and ±100 for the full control effect
#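 A one-generation exposure of luciferase-tagged malaria parasites in RPMI 1640/Albumax erythrocyte culture, 37 C and 5% CO2. Inhibition is inferred from decreased luminescence after adding detection reagent.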
# Pf growth 96h – P. falciparum growth inhibition at 96 hours | P. falciparum luciferase reporter growth, 96 h | Potency, µM (titrated, usually from 28.7 µM), without a hit: top-dose activity change, negative = inhibition, actives largely listed as inhibitors | hit rate 6.9% among 320,000 | AID 504834; note: potency is the fitted concentration of half-maximal effect; % is set by controls: 0 for no effect and ±100 for the full control effect
#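 Compounds incubated with erythrocytes infected by luciferase-expressing P. falciparum (2% hematocrit, 0.05% parasitemia final) for 96 hours, 37 C in 5% CO2. Growth inhibition scored as decreased luciferase luminescence.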
# CHX counter – counter-screen for Shiga toxin inhibitors: cycloheximide protein synthesis inhibition; cell reporter, cycloheximide protein synthesis inhibition counterscreen; max response, %; hit rate 12% among 300,000; AID 2314; in the data active = max response mostly above about 13%, no sharp cut-off; inactive = mostly below about 14%; note: read at 38.3 µM for the half of the compounds with a filed dose; 0% is about no effect
# NS1 inh – blocks influenza NS1 protein function; Potency, µM (highest dose often 46.1 µM), inactives show at the highest dose activity, positive = more growth; hit rate 0.4% among 270,000; calls by dose curve; note: potency is the fitted concentration of half-maximal effect; actives are rising curves; nearly all actives have a fitted effect of over 50% in size
#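 Growth recovery, yeast-based: influenza A NS1 expressed in S. cerevisiae causes slow growth, and suppressors are detected by OD600. The parent strain without NS1 is used as positive control.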
# SARS PLpro yeast – SARS-CoV PLP inhibition in yeast | S. cerevisiae expressing SARS-CoV PLpro, growth rescue | Potency, µM (series often up to 32.9 µM), without a hit: at the top dose activity, positive = growth rescue, most hits filed as activators | hit rate 0.19% among 330,000 | AID 485353; calls by dose curve; note: potency is the fitted concentration of half-maximal effect; 0% is about no effect; nearly all actives have a fitted effect of over 55% in size
# Numbers without * were called inactive; ? = inconclusive; nt = not tested or not shown. Unless noted, calls come from the whole dose curve; as a rule, active = well fitted inhibition curve with a large enough effect; inconclusive = small, poorly fitted or top-dose-only effect, or another doubt; inactive = no such curve, though single readings can be large or run the other way.
SMILES,Shiga inhibitor,Pf growth 48h,Pf growth 96h,CHX counter,NS1 inh,SARS PLpro yeast
CCN(CC)c1ccc(/C=N/NC(=O)OC)c(O)c1,64*,nt,-14%,55*,-62%,-23%
O=C(NCc1ccccc1F)C1CCCN(S(=O)(=O)c2ccc(-n3cnnn3)cc2)C1 (stereo not drawn),-7,14%,-6%,-1,7%,2%
Cc1ccc(NC(=O)CCc2c[nH]c3ccccc23)nc1,35*,?,?,11*,-20%,-3%
COc1cccc(N2C(N)=NC(N)=NC2(C)C)c1,-9,0.13µM*,-19%,1,2%,1%
CC(C)(C)C1CCc2c(sc3nc(SCC(=O)O)nc(N)c23)C1 (stereo not drawn),34,31%,14%,16*,5%,1%
COc1cc(C(=O)OCc2csc(CC(=O)Nc3ccccc3C)n2)ccc1OCC(C)C,nt,13µM*,9.3µM*,nt,nt,-7%
COc1ccc(C(=O)NC(=S)N2CCN(c3ccccc3OC)CC2)cc1,-11,?,22%,5,-7%,-1%
Cc1ccc(-n2nc(-c3ccc(OC(F)(F)F)cc3)cc2N)cc1C,33,-62%,-11%,15*,18%,-2%
Cc1ccc(O)c(C(=O)c2cnc3c(c2)c(C)nn3-c2ccccc2)c1,15,0%,-10%,-1,7%,-15%
CC1CCCC(C)N1CCNC(=O)CCc1nnc2n(Cc3ccccc3)c(=O)c3ccccc3n12 (stereo not drawn),-2,?,12µM*,-3,3%,-1%
Cc1ccc(OCC(=O)N(Cc2cccc(F)c2)C2CCS(=O)(=O)C2)cc1 (stereo not drawn),-4,?,10µM*,-1,-6%,7%
CCCn1c2c(c(O)c(C(=O)Nc3nc4ccccc4s3)c1=O)CCCC2,-18,18%,-6%,-2,1%,0%
CCCCOc1ccc(N2C(N)=NC(N)=NC23CCCCC3)cc1,8,10µM*,?,-2,-19%,1%
O=C(CNC(=O)c1ccccc1)OCc1nc2ccccc2s1,49*,155%,120%,42*,-17%,-8%
CSCCOC(=O)COc1ccc(/C=N/NC(=O)c2nn(C)cc2Cl)cc1,59*,0%,-35%,28*,-51%,16%
Cc1ccc2nc(N3CCOCC3)c(C=O)c(=O)n2c1,14,22%,1%,5,0%,0%
O=C(CCl)Nc1cc2[nH]c(=O)[nH]c2cc1Br,-3,2.3µM*,7.4µM*,6,nt,4%
CC(=O)C(N=Nc1ccccc1)(Sc1nnc(-c2ccccc2)n1-c1ccccc1)C(=O)Nc1ccccc1 (stereo not drawn),-21,13µM*,12µM*,1,?,-18%
O=C(NCc1cccnc1)Nc1cccc(Cl)c1,4,42%,?,1,18%,4%
O=C(NCC1CCCO1)/C(=C\c1cccc([N+](=O)[O-])c1)NC(=O)c1ccccc1 (stereo not drawn),-1,31%,22%,3,nt,2%
Cc1ccc(-c2nnn(CC(=O)N(CC(=O)NC3CCCCC3)c3ccc(F)c(Cl)c3)n2)o1,-6,-19%,-6%,-2,2%,-8%
CCN(c1cccc(C)c1)S(=O)(=O)c1c(C)[nH]c(C)c1C(=O)N1CCCCC1,11,?,-18%,13,-10%,-6%
S=C(Nc1ccc(Cl)cc1)N1CCCC1,36,15%,42%,30*,-2%,21%
COc1ccc(S(=O)(=O)Nc2cccc(-c3ccc(N4CCCCCC4)nn3)c2)cc1OC,40*,?,0%,35*,-4%,-4%
O=C(Cn1c(=O)c2cccn2c2ccccc21)NCCc1ccccc1,7,11%,?,-3,20%,3%
SMILES,Shiga inhibitor,Pf growth 48h,Pf growth 96h,CHX counter,NS1 inh,SARS PLpro yeast
CCOc1ccc2nc(SCC(=O)N(C)C)[nH]c2c1,74*,nt,204%,71*,10%,14%
COc1cccc(C(=O)CSc2nc3cccnc3n2C)c1,16,0%,-24%,3,2%,-15%
COc1c(Cl)cc(C(=O)NCc2ccco2)cc1Cl,3,62%,?,-2,-13%,-5%
O=C(O)CCC(=O)N1CCN(c2nc3ccccc3s2)CC1,-36,18%,nt,-1,-9%,2%
CCOC(=O)CSc1nnc(NC(=O)c2cccc([N+](=O)[O-])c2)s1,-2,-22%,12µM*,-2,9%,7%
Cc1cc(C(=O)COC(=O)Cc2ccc(Cl)cc2)c(C)n1C,nt,nt,nt,nt,nt,-35%
CC(C)c1nc(CNC(=O)c2ccc(OC3CCN(Cc4ccccn4)CC3)cc2)cs1,-9,-25%,-36%,2,-2%,1%
